Bioassay records (PubChem BioAssay)
Most compounds without a hit are left out; they make up all but 7% or so of the library.
Integrin act MD – activators of alpha7 integrin expression for muscular dystrophy; alpha7betagal myoblasts, beta-gal FDG fluorescence, 48 h; Potency, µM (series often up to 38.3 µM), for inactives: at the top dose activation, usual class: activators; 350,000 tested, 0.064% active; AID 624291;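 further: potency means the concentration at half of the fitted maximal effect; 100% = response of the positive control SU9516; nearly all actives have a fitted effect of over 60% in size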
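alpha7betagal+/- myoblasts (passage 13, 250/well) treated 48 h at 37C with compounds at 1:260 dilution of DMSO stock. Lysed, then beta-galactosidase activity read as FDG fluorescence (ex 480/em 540) after 30 min, with pre-read for autofluorescence.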
DRD3 agonist – activates the human D3 dopamine receptor. 410,000 tested, 0.58% active. AID 652048. max activation, %. D3R DiscoveRx beta-arrestin cells, luminescence, 90 min. P35462; in the data active means max activation above about 30%; further: 0% is about no effect
Target sequence (P35462 whole entry, looked up): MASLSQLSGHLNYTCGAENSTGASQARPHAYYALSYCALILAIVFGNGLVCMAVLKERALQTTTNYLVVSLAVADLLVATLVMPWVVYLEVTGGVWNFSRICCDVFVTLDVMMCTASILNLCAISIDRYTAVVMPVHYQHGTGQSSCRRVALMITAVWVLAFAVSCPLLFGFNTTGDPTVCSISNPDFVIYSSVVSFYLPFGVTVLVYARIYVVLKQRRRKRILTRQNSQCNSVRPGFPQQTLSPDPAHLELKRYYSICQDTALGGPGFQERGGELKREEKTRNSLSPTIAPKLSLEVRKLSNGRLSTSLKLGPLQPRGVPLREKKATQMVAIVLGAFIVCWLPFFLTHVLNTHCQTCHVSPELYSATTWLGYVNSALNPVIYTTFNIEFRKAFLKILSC
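Agonist-mode cell screen: cells plated at 1500/well and incubated overnight at 37 °C, then exposed to library compounds for 90 min at 37 °C. Detection reagent was added for 30–60 min at room temperature, and luminescence was read.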
ATXN viability – reduces viability in counter-screen for ATXN expression inhibitors | S2 cells (HEK-293 line with an ATXN2-luciferase reporter) viability, CellTiter-Fluor protease fluorescence, 24 h | Potency, µM (doses to about 56.7 µM), most hits filed as cytotoxic | 400,000 tested, 0.49% active | AID 651635; further: potency means the concentration at half of the fitted maximal effect; nearly all actives have a fitted effect of over 40% in size
DRD3 antagonist – blocks the human D3 dopamine receptor | P35462 | D3R cells, DiscoveRx beta-arrestin luminescence, antagonist mode; active compounds read low | max response, negative = inhibition, % | 360,000 tested, 2.5% active | AID 652054; in the data active means max response below about -50%; inconclusive means no clear call, values can overlap the other calls; further: on the % scale 0 is the no-effect control and ±100 the full control effect
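Cells expressing the human receptor were seeded at 1500 cells/well, incubated overnight at 37 degrees C in 5% CO2, then exposed to library compounds with dopamine controls for 90 minutes at 37 degrees C before luminescent detection.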
ATXN2 expr inh – inhibitors of ATXN2 expression | HEK-293 ATXN2-luciferase reporter, luminescence, 24 h | Potency, µM (highest dose often 57 µM), inactives show at the top dose activity change, negative = inhibition, hits mostly inhibitors | 360,000 tested, 0.72% active; further: potency means the concentration at half of the fitted maximal effect; on the % scale 0 is the no-effect control and ±100 the full control effect; nearly all actives have a fitted effect of over 55% in size
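qHTS (up to 57 uM final) was run with 24 h compound exposure of reporter cells at 37 °C. Each well was multiplexed: SteadyGlo luminescence measured ATXN2-luciferase expression after a fluorogenic Gly-Phe-AFC viability readout (25 uM final).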
IL-1B inflam inh – inhibitors of inflammasome signaling (IL-1 beta secretion) | 360,000 tested, 4.7% active | THP-1 LPS/ATP IL-1B secretion, AlphaLISA, 16 h; active compounds read low | AID 743279 | activity change, % at 57.5 µM; in the data active means activity change below about -50%; inconclusive means mostly about -30% to -49%; further: on the % scale 0 is the no-effect control and ±100 the full control effect
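Secreted IL-1B measured by AlphaLISA bead assay after 16 h compound exposure of THP-1 cells; compounds (final up to 57.5 uM) added 1 h before LPS (250 ng/mL) and ATP (1.25 mM) stimulation; lower signal means less secretion.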
The depositor's hits bear a star; i = inactive; ? = inconclusive; nt = no result given. Unless noted, the call rests on the fitted dose curve; in most records, active means well fitted curve in the direction sought with a large enough effect; inconclusive means small, poorly fitted or top-dose-only effect, or another doubt; inactive means no such curve, though single readings can be large; an effect the other way counts as inactive or inconclusive.

SMILES	Integrin act MD	DRD3 agonist	ATXN viability	DRD3 antagonist	ATXN2 expr inh	IL-1B inflam inh
Cc1ccc(S(=O)(=O)c2cn(C)c3cc(N4CCN(c5ccccc5)CC4)c(F)cc3c2=O)cc1	nt	4.0	nt	nt	nt	nt
N#CC1=C(SCC(=O)Nc2cccc3cccnc23)NC(=O)C(C#N)C12CCCCC2 (centres undefined)	15.1%	38.7*	i	34.8	-0.3%	36.2
O=[N+]([O-])c1cccc(OCCN2CCC(Cc3ccccc3)CC2)c1	-47.0%	-20.8	i	-101.7*	-24.8%	-65.9*
C[C@@H]1CN([C@H](C)CO)C(=O)c2cc(NC(=O)Cc3ccccc3)ccc2O[C@H]1CN(C)Cc1ccc(Oc2ccccc2)cc1	-29.9%	-16.9	?	10.6	?	?
O=C(CNC(=O)c1ccc(Cl)cc1Cl)OCc1nnc(-c2ccccc2Br)o1	13.4%	-0.2	?	-1.3	-2.3%	16.3
Cn1cnc([N+](=O)[O-])c1S(=O)(=O)Oc1ccc(Cl)cc1	-70.8%	-13.2	nt	-89.5*	?	-97.3*
O=C(c1nc[nH]c1C(=O)N1CCc2ccccc2C1)N1CCc2ccccc2C1	17.8%	141.9*	i	36.1	0.1%	12.7
Cc1cc(S(=O)(=O)N2CCCOC2CNC(=O)C(=O)NCc2ccco2)ccc1F (centres undefined)	-2.6%	-4.0	i	-7.8	-32.3%	6.8
Cc1ccccc1Cn1c(=O)n(CCC(=O)NCc2ccc3c(c2)OCO3)c(=O)c2ccccc21	13.6%	0.7	i	-1.8	?	18.9
O=c1cc(CCl)[nH]c2nc3ccccc3n12	?	-15.0	i	3.7	0.3%	-56.2*
CCCCCCCCCC[n+]1cccc(C(=O)N(CC)CC)c1	-57.7%	-3.9	i	-4.6	nt	-23.4
COC/C=C/C1=CC2=CC(=O)C(C)(OC(=O)c3cnc4ccccc4n3)C(=O)C2=CN1Cc1ccc(OC)cc1 (centres undefined)	0.4%	-15.8	?	-19.6	-13.8%	-60.1*
O=C1N=C(N2CCOCC2)S/C1=C\c1ccncc1	-44.0%	-11.3	i	?	13.0%	-4.9
Brc1cnc2nc(SCc3nc4ccccc4[nH]3)[nH]c2c1	9.0%	-3.3	i	15.1	23.8µM*	47.2
Cc1nc2ccccc2n1/N=C/c1ccc([N+](=O)[O-])o1	-19.1%	-6.2	i	-21.9	?	-97.4*
COc1ccc(-c2noc(C3CCCN(C(=O)c4ccccc4)C3)n2)cc1 (centres undefined)	-36.5%	0.1	i	11.5	3.8%	-16.5
O=C1Nc2ccccc2/C1=C/c1ccccc1F	-57.6%	-6.1	i	?	1.8%	-29.6
CC(C)C1CC(CCNCc2ccc(N(C)C)cc2)(c2ccccc2)CCO1 (centres undefined)	-46.2%	-20.0	?	-29.4	?	-100.4*
COc1ccc(C(CNC(=O)c2oc3ccc(C)cc3c2C)N2CCCCC2)cc1 (centres undefined)	18.0%	-15.1	i	-104.4*	-20.6%	9.7
CCOc1cc(-c2ccccc2)nc(N)n1	2.7%	-1.0	i	-3.4	69.8%	?
CS(=O)(=O)Nc1ccc(C2=NN(C(=O)c3cccc(F)c3)C(c3cccs3)C2)cc1 (centres undefined)	-22.1%	1.8	?	7.0	nt	-28.3
O=C(CN(C(=O)CCC(=O)Nc1ccccn1)c1ccc(F)cc1)NCc1ccc(F)cc1	1.9%	-4.5	i	-93.7*	-6.7%	12.2
COc1ccc(Cc2nc(N)nc(N)n2)cc1	7.9%	-3.3	i	-10.5	7.1%	11.9
COC(=O)[C@H](Cc1ccccc1)NC(=O)c1ccc2ccccc2n1	?	-11.3	i	-9.2	5.2%	-4.6
N=c1c(C(=O)NCCc2ccccc2)cc2c(=O)n3ccccc3nc2n1CCCN1CCOCC1	-0.5%	1.3	i	-12.2	-36.5%	-56.2*
COc1ccc(C(=O)NCc2cc(C)nc3ccccc23)cc1	?	0.2	i	13.1	-23.7%	98.5
O=C1/C(=C/c2ccco2)CCC1C1CCCC1 (centres undefined)	-0.2%	11.7	i	-6.7	-25.3%	-4.1
COc1ccc(C(CNC(=O)CNC(=O)c2cccc(C)c2)N2CCCCC2)cc1 (centres undefined)	-3.9%	-27.4	i	-51.7*	0.4%	-4.5
O=C(NNc1c2ccccc2nc2ccccc12)c1ccc(O)cc1	23.1%	-7.2	?	-64.2*	-18.8%	-21.6
